# From PubChem BioAssay (NCI)
# The panel holds about 83,000 compounds, 20% with a hit somewhere; the sample as a whole holds those more often.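 Treatment: one concentration, 48 hours, 96-well format. Scoring: percent growth, with anything below 10 considered active.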 Activity calls are given as the source filed them.
# Test system: HOP-92 NSCLC
# Experiment: NCI-60 one-dose screen, 48 h (100 = growth as untreated, 0 = no growth, -100 = all killed)
# Conditions: 10 µM unless noted
# Method: Growth inhibition of the HOP-92 human Non-Small Cell Lung tumor cell line is measured as a screen for anti-cancer activity. Cells are grown in 96 well plates and exposed to the test compound for 48 hours. Compounds are tested at a single concentration, which is 10^-5 M for most compounds. The reported endpoint is percent growth (GI% or GIPRCNT), where numbers from 0 - 100% represent growth inhibition, and numbers from -100% - 0 represent cell death. For example, a value of 40 represents 60% growth inhibition. A value of 0 means no net growth occurred over the course of the experiment. A value of -40 indicates 40% of cells at the beginning of the experiment died by the end of the experiment. A value of -100 means all cells are dead at the end of the experiment.
# NCI-60 Human Tumor Cell Lines Screen was performed using the standard one-dose NCI protocol, which is described in more detail at https://dtp.cancer.gov/discovery_development/nci-60/default.htm.
# Compounds with GIPRCNT values below 10 were considered active. Activity score was based on GIPRCNT using the following formula: […]
# Score is 0 for GIPRCNT values of 100 or above, 50 for GIPRCNT values of 0, and 100 for GIPRCNT values of -100.
row,SMILES,growth
1,N#Cc1ccc(-n2nnc3ccccc32)cc1C#N,103% (inactive)
2,COc1ccc(F)c(F)c1C(=O)c1cnc(NC2CCN(S(C)(=O)=O)CC2)nc1N,-8.59% (active)
3,O=C(Nc1ccc(Nc2ncnc3sc4c(c23)CCOC4)cc1)Nc1ccc(Cl)c(C(F)(F)F)c1,89% (inactive)
4,Nc1cc2c(cc1Br)-c1c(C(=O)O)cccc1C2O (stereo not given),125% (inactive)
5,CC/C(=C(\c1ccc(OCCN2CCCCCCC2)cc1)c1ccc(OC(=O)C2CCCCC2)cc1)c1ccc(Cl)cc1,90.3% (inactive)
6,Cc1cc2c3c(cccc3c1)C(=O)c1ccccc1-2,108% (inactive)
7,CN(c1ncccc1CNc1nc(Nc2ccc3c(c2)CC(=O)N3)ncc1C(F)(F)F)S(C)(=O)=O,2.42% (active)
8,N#Cc1c(NC(=O)c2cccs2)[n+]([O-])c2ccc(F)cc2[n+]1[O-],73.3% (inactive)
9,COc1cc2c(cc1OCCCN1Cc3ccc(OCCCCC(=O)N4CCC(CCN5CCCC5)CC4)cc3C1)N=C(N)C21CCCC1,78.7% (inactive)
10,CC(C)=CCc1cc2c(cc1O)C1=C(C(=O)C3=C(NCCS3(=O)=O)C1=O)C(C=C(C)C)O2 (stereo not given),115% (inactive)
11,ClCc1ccc(-c2ccc(Cn3cnc4c(Cl)nc(Cl)nc43)cc2)cc1,-77.9% (active)
12,COc1ccc(C(=O)N2c3ccccc3Sc3ccccc32)c(F)c1,42.3% (inactive)
13,Cc1cc(C(O)CN(C)C)cc2c1ccc1cc(C(C)C)ccc12 (stereo not given),5.86% (active)
14,COC[C@@H](C)n1c(C2CCOCC2)nc2c1C1C=C(OC)C(c3c(C)noc3C)=CC1N=C2 (stereo not given in full),11.1% (inactive)
15,COc1cc2c(c(OC)c1)C1c3ccccc3NC(=O)N1CC2 (stereo not given),28.7% (inactive)
16,Cc1ccc(NC(=O)c2ccc(CN3CC[C@H](N(C)C)C3)c(C(F)(F)F)c2)cc1Nc1nccc(-c2cncnc2)n1,-84.7% (active)
17,Cc1ccc(-[n+]2c3cc(N)c(C)cc3nc3cc(C)c(Nc4ccccc4)cc32)cc1,-60.5% (active)
18,O=C1NC(=O)C(c2cnc3ccccn23)=C1c1cn2c3c(cc(F)cc13)CN(C(=O)N1CCCCC1)CC2,83% (inactive)
19,O=C1NC(=O)[C@@H](c2cn3c4c(cccc24)CCC3)[C@@H]1c1c[nH]c2ccccc12,31% (inactive)
20,COc1cc(Nc2ncc(F)c(Nc3ccc4c(n3)NC(=O)C(C)(C)O4)n2)cc(OC)c1OC,2.19% (active)

row,SMILES,growth
1,CC(C)[C@@H]1CC[C@]2(CO2)[C@@H]2C(=O)OCC(C(=O)O)=C[C@H]21,-11.9% (active)
2,Nc1nc(Nc2ccccc2)c(C=Nc2ccccc2)c(=O)[nH]1,66.8% (inactive)
3,C=C1C(=O)O[C@H]2[C@H]1CC/C(C=Nc1c(N)cc(C(F)(F)F)cc1C(F)(F)F)=C\CC[C@@]1(C)O[C@@H]21,-39.9% (active)
4,CNC(=O)c1ccc(Nc2ncc(C(F)(F)F)c(NCc3nccnc3N(C)S(C)(=O)=O)n2)cc1,-13.6% (active)
5,CC(=O)OCCC/C(=C\c1ccc2ccccc2c1)[N+](=O)[O-],-90.5% (active)
6,CC1(C=O)NC(=O)NC1=O (stereo not given),96.4% (inactive)
7,CCCC(=O)OCC1OC(n2cnc3c(=S)nc(N)[nH]c32)C(OC(=O)CCC)C1OC(=O)CCC (stereo not given),11% (inactive)
8,CCc1nc2cc(/C=C/C(=O)NO)ccc2c(=O)n1CCc1ccc(F)cc1,-4.03% (active)
9,CNC(=O)c1cccc2cc(Oc3ccnc4cc(OCC5(N)CC5)c(OC)cc34)ccc12,64.6% (inactive)
10,COc1ccc(C2OC(c3cc(-c4cc5ccccc5o4)nn3-c3ccccc3)=NN2C(C)=O)cc1 (stereo not given),74.1% (inactive)
11,CCc1cnn2c(NCc3ccc[n+]([O-])c3)cc(N3CCCC[C@H]3CCO)nc12,-20.2% (active)
12,Cc1cc2c(-c3nc4ccccn4c3Nc3cccc4ccccc34)c(O)c(O)cc2c(O)c1-c1c(C)cc2c(-c3nc4ccccn4c3Nc3cccc4ccccc34)c(O)c(O)cc2c1O,9.86% (active)
13,Cc1nc2ccc(-n3ncc(C(=O)c4cc5ccccc5[nH]4)c3N)cc2[nH]1,74.8% (inactive)
14,CC1CCC(n2cnc3c(Cl)ncnc32)O1 (stereo not given),75.5% (inactive)
15,C[C@@H](Oc1cc(C(=O)Nc2ccc(C(=O)N3CCN(C)CC3)cc2)nnc1N)c1c(Cl)ccc(F)c1Cl,48.3% (inactive)
16,COc1cnc2c(c1)C(=O)c1c-2n(CCCN2CCOCC2)c(=O)c2cc(Cl)ccc12,70.4% (inactive)
17,CN1CCN(CCCOc2cccc3nc(Nc4ccc(Cl)c(C(F)(F)F)c4)ccc23)CC1,10.2% (inactive)
18,Fc1ccc(NCc2cn(-c3ccccc3)nc2-c2ccc(OCc3ccccc3)cc2)cc1Cl,91.2% (inactive)
19,NC1(c2ccc(-c3nc4ccn5c(=O)[nH]nc5c4cc3-c3ccccc3)cc2)CCC1,23.2% (inactive)
20,C[C@@H](N)c1ccc(C(=O)Nc2ccnc3[nH]ccc23)cc1,55.6% (inactive)
